Measurements from PubChem BioAssay (NCI).
Compounds without any hit were thinned out: in the full panel of roughly 83,000, 20% have a hit.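 Compound tested at a single concentration for 48 hours in 96-well plates; a percent growth value below 10 was scored as active.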 Values without a mark were called inactive. Activity calls are given as the source filed them.

Test system: HL-60(TB) leukemia
Experiment: NCI-60 one-dose screen, 48 h (100 = growth as untreated, 0 = no growth, -100 = all killed)
Settings: 10 µM unless noted

SMILES | growth
O=C(c1ccccc1)N(C(=O)c1ccccc1)N1CCCC1 | 120%
O=C(Nc1cccc(-n2cc(-c3ccncc3)c(-c3ccc(O)c(Cl)c3)n2)c1)c1cc(C(F)(F)F)cc(C(F)(F)F)c1 | 58.9%
COc1cc(-c2nn(-c3cccc(NC(=O)CCNc4ccc(N5CCOCC5)cc4)c3)cc2-c2ccncc2)ccc1Cl | 8.36% (active)
CCCCCCCCCCN=C(c1ccc(N(C)C)cc1)c1ccc(N(C)C)cc1 | 11.2%
COc1ccc(/C=C(/C(=O)N2CCN(c3ccccc3)CC2)c2cc(OC)c(OC)c(OC)c2)cc1O | -34.5% (active)
CCCCCC[C@@H](O)C/C=C\CCCCCCCC(=O)OCCOC | 156%
C=CCN=C1NC(=O)/C(=C/c2cc(C(C)(C)C)c(O)c(C(C)(C)C)c2)S1 | 54.3%
CCOc1cc(/C=C/C(=O)CC(=O)/C=C/c2ccc(OC(=O)CNc3nc4ccc(OC)cc4s3)c(OCC)c2)ccc1OC(=O)CNc1nc2ccc(OC)cc2s1 | 21.5%
COc1ccc(C2=NN(C(=O)c3cc(OC)c(OC)c(OC)c3)C(c3ccc(N(C)C)cc3)C2)cc1 (stereo unspecified) | -18.4% (active)
CCOc1cccc(NC2=C(Br)C(=O)C(C)=C(C)C2=O)c1 | -12.5% (active)
CCN(CC)CCC(CNc1c(C)cnc2cc(Cl)ccc12)c1ccc(Cl)cc1 (stereo unspecified) | 52.5%
CCCCn1c(=O)[nH]c2c(c1=O)C(c1ccc(Cl)cc1)c1c([nH]c(=O)n(CCCC)c1=O)N2 | 99.2%
NC(=S)N/N=C/c1ccc(OC(=O)COc2ccccc2)cn1 | 35.3%
C(=Nc1ccc(-c2ccc(N=Cc3ccccc3)cc2)cc1)c1ccccc1 | 107%
COc1cccc(NC(=O)c2sc3nc(C)c(C(=O)c4ccccc4)cc3c2N)c1 | 93.5%
CCCCN(CCCC)Cc1c(C)[nH]c2cc(OC)ccc2c1=O | 94.1%
COc1ccc(C/C(C)=C(\c2ccc(Cl)cc2)c2ccc(OCCN3CCCCCC3)cc2)cc1 | 30.7%
CSC[C@H](NC(=O)COc1cccc2cnccc12)C(=O)NC(Cc1ccccc1)C(O)C(=O)N1CSC[C@H]1C(=O)NC(C)(C)C (stereo partly specified) | 140%
Clc1ccc(-c2cnc3nonc3n2)s1 | 29%
COc1cc(OC)cc(C(=O)C[n+]2cccc3cc[nH]c32)c1 | 99%
O=c1cc(-c2ccc(Cl)cc2)[nH]c2ccccc12 | 44.3%
CCOC(=O)C(=Cc1cccc(C#N)c1)C(=O)OCC | 27.9%

SMILES | growth
CCN(CC)CCOc1nc2ccc(OC)cc2c2c1-c1ccc(OC)cc1C2=O | 19.2%
CCC1(c2ccccc2)Oc2ccccc2-n2c(C#N)c3ccccc3c2C1=O (stereo unspecified) | 92.8%
COC(=O)c1ccc2[nH]c(O)c(C(=Nc3ccc(N(C)C(=O)CN4CCN(C)CC4)cc3)c3ccc(CCO)cc3)c2c1 | 7.24% (active)
O=C(Cn1nnc([N+](=O)[O-])n1)c1ccccc1 | 38%
COC(=O)/C=C1\Sc2cc(F)ccc2NC1=O | 97.7%
N#Cc1ccc(OC(=O)Nc2c(Cl)cc(Cl)cc2Cl)cc1 | 102%
CC(Oc1ccc(C(=O)O)cc1C(F)(F)F)c1ccc(Oc2ccccc2)cn1 (stereo unspecified) | 101%
O=C1NC(=O)c2c1c1c3ccccc3[nH]c1c1oc3cc(Br)ccc3c21 | 104%
C[C@@H]1COC(Nc2ccc3ncnc(Nc4ccc(OCc5nccs5)c(Cl)c4)c3c2)=N1 | 31.3%
C[n+]1c2ccccc2nc2ccc(NCCO)cc21 | 70.6%
CC[C@H](C)[C@H](NC(=O)[C@@H](N)CCC(N)=O)C(=O)N[C@@H](Cc1ccc(O)cc1)C(=O)N[C@@H](CCCCN)C(=O)N[C@@H](CCCCN)C(=O)N[C@@H](Cc1ccc(O)cc1)C(=O)N[C@@H](CCCNC(=N)N)C(=O)N[C@H](C(=O)N[C@@H](Cc1c[nH]c2ccccc12)C(=O)N[C@@H](Cc1ccc(O)cc1)C(=O)N[C@@H](CCCNC(=N)N)C(=O)N[C@@H](CCCCN)C(=O)N[C@@H](C)C(=O)N[C@@H](Cc1c[nH]c2ccccc12)C(=O)N[C@@H](CCCCN)C(=O)N[C@H](C(=O)N[C@@H](CC(C)C)C(=O)NCC(=O)N[C@@H](CCCCN)C(=O)N[C@H](C(N)=O)C(C)C)C(C)C)[C@@H](C)O | 13.9%
CCOC(=O)c1cnc2c(cnn2CC)c1NN=C(C)C | 74.4%
CN1C[C@@H](c2ccc(Cl)cc2)[C@]2(NC(=S)N(c3ccccc3)C2=O)[C@@]12C(=O)NC1C=CC(Br)=C[C@H]12 (stereo partly specified) | 40.2%
CN1CC[C@H](c2c(O)cc(O)c3c(=O)cc(-c4ccccc4Cl)oc23)[C@H](O)C1 | -23.1% (active)
COc1cccc(/C=C/C(=O)Nc2cc(OC)c3c(c2)OCO3)c1 | 78%
COc1ccc(C/C(C)=C(/c2ccc(OCCCN(C)C)cc2)c2ccc(OC(C)=O)cc2)cc1 | 70.8%
CC(=O)c1cc(C(=O)c2ccc3c(c2)Sc2ccccc2N3)n2ccccc12 | 14.3%
N#Cc1ccc(Oc2ccc3ccc(=O)oc3c2)cc1 | 82.7%
CNC(=O)c1cc(Oc2ccc3c(c2)sc2nc(-c4ccc(NC(=O)[C@@H](NC(=O)OC)C(C)C)cc4)cn23)ccn1 | 51.1%
CCOc1nc(-c2ccccc2)cc2c(O)c(C(=O)N/N=C/c3ccc(OC)cc3)[nH]c(=O)c12 | 65.1%
CC1(C)CC[C@]2(CO)CC[C@]3(C)[C@H](CC[C@@H]4[C@@]5(C)CCCNC(C)(C)[C@@H]5CC[C@]43C)[C@H]2[C@H]1O | 57.8%
CC(C(C(=O)N1CCCCC1)N1CCCCC1)N1CCCCC1 (stereo unspecified) | 104%

SMILES | growth
CN(C)CC(=O)c1ccc2cc(Br)c3ccccc3c2c1 | 53.4%
CCCCCC(=O)OCc1ccc(Cl)c(Cl)c1 | 97.2%
CCCCC(CC)OC(=O)C(Br)CC (stereo unspecified) | 99.6%
COc1cc2nc(Cc3ccc(C)cc3)[nH]c(=O)c2cc1OC | 98.7%
NC(=O)c1cccc(-c2ccc(S(=O)(=O)Nc3ccc4c(c3)N(C(=O)C3CC3)CCC4)cc2)c1 | 1.43% (active)
COc1cc(C(=O)c2cc(C)c3[nH]c4ccc(C)cc4c3c2C)cc(OC)c1OC | -2.6% (active)
Cn1ccc(=O)c(C(=O)Nc2nsc3ccc([N+](=O)[O-])cc23)c1 | 54.9%
CCCCC(C=O)(C=C=C(C)C)CC (stereo unspecified) | 104%
O=C(O)CCCl | 107%
CCCCOC(=O)Oc1ccc(C(=O)Oc2ccc(OCC)cc2)cc1 | 109%
CC(C)Nc1ccc(Nc2ccc(NC(C)C)cc2)cc1 | 22.1%
O=c1cc(CP(=O)(O)O)c2cc(O)c(-c3ccccc3)cc2o1 | 104%
CC(C)CSc1nc(Nc2ccccc2)c(C#N)c(-c2ccc(F)cc2)n1 | 73.4%
CCN1CCN(CC(=O)Nc2nc3ccc(NCc4ccc(Br)cc4)cc3s2)CC1 | 20.1%
CC(=O)N1N=C(c2ccc(C)cc2)CC1c1ccc(Oc2ccc(Br)cc2)cc1 (stereo unspecified) | 94%
Nc1n[nH]c2cc(F)c([C@@H]3Nc4ccc5[nH]ncc5c4[C@H]4C5CCC(C5)[C@@H]34)cc12 (stereo partly specified) | -22.4% (active)
CCOC(=O)c1cnn(CC(O)c2ccc(F)cc2)c1NC(=O)Nc1ccccc1F (stereo unspecified) | 102%
O=C(N/N=C/c1ccccc1O)C(=O)Nc1ccc(F)cc1 | 29.6%
CC1=C(NCCN2CCCC2)C(=O)c2c(OCc3ccc(C(F)(F)F)cc3)cccc2C1=O | -20.6% (active)
COc1cc2ncnc(Nc3ccc(S(=O)(=O)Nc4cc(C)on4)cc3)c2cc1OCCCN1CCOCC1 | 101%
CC(C)N(CCOC(=O)Nc1ccccc1Cl)C(C)C | 103%
Cc1ccc(-c2nc(N3CCN(C(=O)Nc4ccc(Cl)c(C(F)(F)F)c4)CC3)c3ccccc3n2)cc1 | 98.9%
